PMC5540273 (PLoS ONE, 2017)

Key:
Details in all cases: concentration: 1 μM, replicates: in singlicate; n = 1
WNK1 = tested on: WNK1
WNK2 = tested on: WNK2
WNK3 = tested on: WNK3
WNK4 = tested on: WNK4
YANK1 = tested on: T1, YANK1
T1 construct: gene STK32A

YANK2 = tested on: T2, YANK2
T2 construct: gene STK32B

YANK3 = tested on: T3, YANK3
T3 construct: gene STK32C

YES = tested on: T4, YES
T4 construct: gene YES1

YSK1 = tested on: T5, YSK1
T5 construct: gene STK25

YSK4 = tested on: T6, YSK4
T6 construct: gene MAP3K19

ZAK = tested on: ZAK
ZAP70 = tested on: ZAP70
p38-alpha = tested on: T7, p38-alpha
T7 construct: gene MAPK14

p38-beta = tested on: T8, p38-beta
T8 construct: gene MAPK11

p38-delta = tested on: p38-delta
p38-gamma = tested on: T9, p38-gamma
T9 construct: gene MAPK12
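Note: KINOMEscan kinase panel screen.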

SMILES	%Inh (WNK1) [%]	%Inh (WNK2) [%]	%Inh (WNK3) [%]	%Inh (WNK4) [%]	%Inh (YANK1) [%]	%Inh (YANK2) [%]	%Inh (YANK3) [%]	%Inh (YES) [%]	%Inh (YSK1) [%]	%Inh (YSK4) [%]	%Inh (ZAK) [%]	%Inh (ZAP70) [%]	%Inh (p38-alpha) [%]	%Inh (p38-beta) [%]	%Inh (p38-delta) [%]	%Inh (p38-gamma) [%]
O=C(O)C(F)(F)F.O=C(O)C(F)(F)F.O=c1[nH]ccc2nc(N[C@@H]3CCCNC3)nc(Nc3ccc(S(=O)(=O)N4CCOCC4)cc3)c12 [GSK2177277]	0	29	13	0	96.6	89	74	75	94.2	99.7	0	71	0	0	57	40
COc1ccc(Nc2nccc(N3CCC(NC(=O)Nc4cccc(OC)c4)C3)n2)cc1 (stereo not shown) [GSK1379742]	0	18	19	0	10	0	0	0	0	23	2	3	1	0	29	0
Cc1ccc(F)c(C(=O)Nc2cccc(-c3nn4ccccc4c3-c3ccnc(Nc4cccc(F)c4)n3)c2)c1F [GSK361061]	0	6	3	0	6	47	6	95.3	0	0	89	0	29	76	0	12
CSc1cccc2c(-c3ccncn3)c(-c3ccc(F)cc3)nn12 [GW514786]	0	1	22	24	23	24	2	4	0	0	0	8	98	29	38	2
Nc1ncnc2c1nc(-c1ccccc1)n2-c1ccccc1 [SKF-97293]	47	5	48	28	3	21	0	0	4	54	16	12	12	4	0	26
Clc1ccc(-c2nn3ncccc3c2-c2ccnc(Nc3ccc4c(c3)OCCO4)n2)cc1 [GW829116]	0	0	0	0	0	21	0	45	0	0	9	0	99.7	83	13	0
CN1CCN(Cc2cccc(-c3ccc4c(Nc5ccc(Oc6ccccc6)cc5)ccnc4c3)c2)CC1 [GW578342]	0	15	31	49	3	0	0	88	12	0	79	14	23	0	37	2
Cl.NC(=O)c1cccc(Nc2nccc(Nc3ccc(Oc4c(Cl)cccc4Cl)c(Cl)c3)n2)c1 [GW659009]	3	0	12	0	4	0	5	39	0	3	10	0	0	100	0	0
Cc1occc1-c1ncc(OC[C@@H](N)Cc2c[nH]c3ccccc23)cc1-c1ccc2[nH]nc(C)c2c1.O=C(O)C(F)(F)F [GSK682037]	11	7	0	0	96.5	95	94.5	38	17	99.5	0	0	89	36	73	72
O=c1[nH]cc(-c2ccc(N3CCOCC3)cc2)c2sc(-c3cn[nH]c3)cc12 [GSK2276055]	7	1	8	0	8	0	16	0	26	98.1	69	0	8	0	41	36
Cl.Cl.NCC(NC(=O)c1cc(-c2ccccc2)c(-c2ccnc3[nH]ccc23)s1)c1ccccc1 (stereo not shown) [GSK1321561]	5	100	3	5	48	35	1	41	0	73	46	0	0	0	47	0
CN(C)S(=O)(=O)c1cc(-c2ccc3nccc(-c4cccc(S(N)(=O)=O)c4)c3c2)cnc1N [GSK1669921]	0	0	0	0	31	0	2	1	0	93.3	0	4	0	0	44	23
COc1cc(Nc2nccc(-c3c(-c4cccc(NC(=O)c5c(F)cccc5F)c4)nn4ncccc34)n2)cc(OC)c1OC [GSK327238]	1	0	0	0	50	89	56	100	56	7	97.2	0	99.9	100	52	21
O=C(Nc1cccc(-c2nn3ccccc3c2-c2ccnc(Nc3cccc(F)c3)n2)c1)c1c(F)ccc(F)c1Cl [GSK357952]	3	0	43	0	34	75	23	98.7	0	0	85	0	0	26	36	0
O=C(Nc1cccc(-c2nn3ccccc3c2-c2ccnc(Nc3cccc(C(F)(F)F)c3)n2)c1)c1c(F)cccc1F [GSK292658]	5	15	0	27	12	7	23	95.2	0	0	80	0	17	32	24	0
COc1cc(Nc2nccc(N3CCC(NC(=O)c4cc5ccccc5s4)C3)n2)cc(OC)c1OC (stereo not shown) [GSK1379760]	0	0	30	11	13	11	0	8	17	0	0	0	3	2	15	26
CCn1c(-c2nonc2N)nc2c(C#CC(C)(C)O)nc(OC[C@H](N)c3ccccc3)cc21 [GSK943949]	0	0	0	31	0	0	31	19	0	100	0	0	0	0	0	34
Cl.Cl.NCC(C(=O)Nc1cc(Br)c(-c2ccnc3[nH]ccc23)s1)c1ccccc1 (stereo not shown) [GSK1269851]	7	100	25	11	8	0	0	7	0	95.5	0	0	0	40	17	0
COc1cc(Nc2ncc3c(C)nc(-c4cc5ccccc5[nH]4)n3n2)cc(OC)c1OC [GW869516]	0	0	0	0	0	0	0	47	0	0	0	0	9	2	0	16
